Reference: PubChem BioAssay (NCI)
Compounds without any hit were thinned out: in the full panel of roughly 79,000, 15% have a hit. Values without a mark were called inactive. Activity calls are given as the source filed them. No stated cut-off is given here; in the data, active means growth inhibition above about 70%; inactive means the rest.

Experiments:
[1] = NCI Yeast Anticancer Drug Screen. Data for the rad50 strain (AID 155);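 further: 0% = growth of vehicle-only cultures of the same strain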; conditions: S. cerevisiae rad50 strain growth inhibition, hits give high values
Method in brief: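 Genetically altered yeast (DNA repair pathway); compound treatment; growth inhibition vs vehicle ctrl.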

[2] = NCI Yeast Anticancer Drug Screen. Data for the mec2-1 strain (AID 157); conditions: S. cerevisiae mec2-1 strain, hits give high values
Method in brief: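 mec2-1 yeast strain, carrying an alteration in DNA damage repair or cell cycle control, was exposed to compounds; growth inhibition was measured relative to vehicle-treated controls.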

[3] = NCI Yeast Anticancer Drug Screen. Data for the sgs1 mgt1 strain (AID 161);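 further: 0% = growth of cultures given vehicle only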; conditions: S. cerevisiae sgs1 mgt1 strain, hits give high values
Method in brief: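 Yeast cells carrying a defined DNA-repair defect were exposed to test compounds. Growth inhibition was measured relative to vehicle-treated controls.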

[4] = NCI Yeast Anticancer Drug Screen. Data for the cln2 rad14 strain (AID 165);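 further: 0% = growth equal to vehicle treated cultures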; conditions: S. cerevisiae cln2 rad14 strain, hits give high values
Method in brief: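 Yeast carrying cln2 and rad14 alterations (cell cycle control and DNA damage repair) were exposed to compounds. Growth inhibition was measured against vehicle-treated controls.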

[5] = NCI Yeast Anticancer Drug Screen. Data for the bub3 strain (AID 167); conditions: S. cerevisiae bub3 mutant strain, hits give high values
Method in brief: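 Yeast carrying a defined mutation is treated with each compound, and growth is compared with that of vehicle-exposed cells to give inhibition.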

[6] = NCI Yeast Anticancer Drug Screen. Data for the mlh1 rad18 strain (AID 175); conditions: S. cerevisiae mlh1 rad18 strain growth inhibition, hits give high values
Method in brief: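 Growth inhibition of the yeast strain was measured after compound exposure and expressed relative to vehicle-treated controls. The strain carries defined defects in DNA damage repair.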

[7] = at 5.0 µM (retest, dose inferred, filed as 0.5)
[8] = at 50.0 µM (retest, dose inferred, filed as 5.0)

Row | Structure (SMILES) | growth inhibition [1, 7] | growth inhibition [1, 8] | growth inhibition ([1]; at 50.0 µM) | growth inhibition [2, 7] | growth inhibition [2, 8] | growth inhibition ([2]; at 50.0 µM) | growth inhibition [3, 7] | growth inhibition [3, 8] | growth inhibition ([3]; at 50.0 µM) | growth inhibition [4, 7] | growth inhibition [4, 8] | growth inhibition ([4]; at 50.0 µM) | growth inhibition [5, 7] | growth inhibition [5, 8] | growth inhibition ([5]; at 50.0 µM) | growth inhibition [6, 7] | growth inhibition [6, 8] | growth inhibition ([6]; at 50.0 µM)
1 | COc1ccccc1NC(=O)C1=C(C)NC(C)=C(C(=O)Nc2ccccc2OC)C1c1ccc(OC)c(OC)c1 | 9% | 50% | 55.9% | -3% | 43% | 26.6% | 9% | 48% | 49.9% | -4% | 31% | -38.9% | -1% | 51% | -3.55% | 2% | 38% | 23.9%
2 | CCC1CCC(CC)C1O (centres undefined) | 1% | 6% | 34.9% | 0% | -3% | 22.9% | 2% | 0% | 26.8% | 1% | 4% | 29.8% | 1% | 2% | 78.7% (active) | -2% | 2% | 28.5%
3 | CCC#CC(O)(C(=O)OCC)C1CCCC1 (centres undefined) | -148% | -161% | -1.05% | -50% | -51% | 13.5% | -59% | -64% | -0.35% | -57% | -59% | 33.5% | -67% | -85% | 18.4% | -115% | -115% | 7.9%
4 | O=P(O)(CN1CCN(CP(=O)(O)c2ccccc2)CCN(CP(=O)(O)c2ccccc2)CC1)c1ccccc1 | 17% | 65% | 86.7% (active) | 4% | 61% | 81.8% (active) | 11% | 51% | 85% (active) | 12% | 58% | 60% | 30% | 72% (active) | 88.3% (active) | 22% | 53% | 80.3% (active)
5 | COc1ccccc1NC(=O)Oc1ccc(C(C)(CCC(=O)O)c2ccc(OC(=O)Nc3ccccc3OC)cc2)cc1 | -2% | 13% | -9.65% | 8% | 25% | -1.8% | -31% | -7% | 11.7% | 2% | -20% | 39.8% | 0% | 15% | 8.05% | -26% | -45% | -24.6%
6 | C/C=C\C=N\NC(N)=S | 4% | 5% | 8.9% | -3% | 5% | 83.7% (active) | 3% | 6% | -17.4% | 3% | -3% | -24.6% | 2% | 7% | -2.1% | 2% | 1% | 28.6%
7 | CSC(SC)C(SC)SC | 1% | 98% (active) | 1.65% | 1% | 99% (active) | -5.4% | -4% | 99% (active) | 0.65% | 6% | 99% (active) | 16.6% | 0% | 99% (active) | -2.35% | -1% | 99% (active) | -1.15%
8 | CC(=O)CC(C)=O.CCN(CC)CC[C-]=O.[Pd+2] | 1% | 54% | 66.9% | 8% | 33% | 70.8% (active) | -5% | 22% | 73.5% (active) | 21% | 32% | 9.6% | -1% | 33% | 76.5% (active) | 0% | 54% | 74.9% (active)
9 | CC(C)c1ncc(-c2ccccc2)cc1-c1ccccc1 | -2% | 93% (active) | 95.7% (active) | -3% | 96% (active) | 97.5% (active) | -1% | 94% (active) | 97.7% (active) | 2% | 86% (active) | 78.8% (active) | 6% | 95% (active) | 98.5% (active) | -7% | 95% (active) | 96% (active)
10 | Cn1c(=O)ccc2cc(C(=O)c3ccccc3)ccc21 | 7% | 22% | 30.2% | -9% | 7% | 6.95% | -9% | -5% | 14.4% | 39% | 51% | 35.4% | -7% | 46% | 16.8% | 9% | 45% | 65.7%
11 | O=C1NC(=O)C(Cc2ccccc2)(Cc2ccccc2)S1 | 5% | 98% (active) | 99.2% (active) | 10% | 99% (active) | 99.4% (active) | -16% | 98% (active) | 99.3% (active) | 21% | 99% (active) | 99.2% (active) | 17% | 99% (active) | 99.5% (active) | 6% | 99% (active) | 99.2% (active)
12 | Oc1ccc(O)c2nc3ccccc3nc12 | 20% | 97% (active) | 50.8% | 3% | 97% (active) | 33.8% | 8% | 98% (active) | 24.1% | 2% | 98% (active) | -1.85% | 6% | 98% (active) | 68.2% | 24% | 97% (active) | 76.4% (active)
13 | Clc1ccc(SSN2CCOCC2)cc1 | 7% | 84% (active) | 98.5% (active) | -2% | 80% (active) | 98.9% (active) | 1% | 98% (active) | 98.9% (active) | -2% | 40% | 61.3% | 4% | 92% (active) | 98.5% (active) | 0% | 96% (active) | 97.2% (active)
